Source: PubChem BioAssay (NCI)
The panel holds about 79,000 compounds, 15% with a hit somewhere; the sample as a whole holds those more often. Activity calls are given as the source filed them. Rule as the data show it: active = growth inhibition above about 70%; inactive = the rest.

How the values were obtained:
[1] = NCI Yeast Anticancer Drug Screen. Data for the rad52 strain (AID 147);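 also: 0% = growth of vehicle-treated control cultures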; conditions: S. cerevisiae rad52 mutant growth inhibition, hits give high values
Summary of the method: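 Yeast strain carrying a DNA damage repair alteration was exposed to test compounds. Growth inhibition was measured relative to vehicle-treated controls.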

[2] = NCI Yeast Anticancer Drug Screen. Data for the wt1 strain (AID 149);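 also: 0% = growth of vehicle-treated wt1 cultures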; conditions: S. cerevisiae wt1 strain (SPY 50644) growth inhibition, hits give high values
Summary of the method: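 Using yeast strain wt1, compound-induced growth inhibition was determined against vehicle-treated cultures.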

[3] = NCI Yeast Anticancer Drug Screen. Data for the rad50EPP+ strain (AID 151);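 also: 0% = growth of vehicle-treated control cultures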; conditions: S. cerevisiae rad50 mutant strain, hits give high values
Summary of the method: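 Yeast strain carrying rad50 alteration (rad50EPP+) exposed to compounds; growth inhibition measured relative to vehicle-treated controls.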

[4] = NCI Yeast Anticancer Drug Screen. Data for the mgt1 strain (AID 153); conditions: S. cerevisiae mgt1 mutant growth inhibition, hits give high values
Summary of the method: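 Yeast mgt1 strain (DNA repair/cell-cycle alteration panel) exposed to compounds; growth inhibition measured relative to vehicle-treated controls.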

[5] = NCI Yeast Anticancer Drug Screen. Data for the rad50 strain (AID 155);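 also: 0% = growth of vehicle-only cultures of the same strain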; conditions: S. cerevisiae rad50 strain growth inhibition, hits give high values
Summary of the method: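 Relative growth inhibition (compound vs vehicle) was measured in yeast with a defined repair-gene alteration.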

[6] = NCI Yeast Anticancer Drug Screen. Data for the mec2-1 strain (AID 157); conditions: S. cerevisiae mec2-1 strain, hits give high values
Summary of the method: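 mec2-1 yeast strain, carrying an alteration in DNA damage repair or cell cycle control, was exposed to compounds; growth inhibition was measured relative to vehicle-treated controls.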

[7] = NCI Yeast Anticancer Drug Screen. Data for the rad14 strain (AID 159);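 also: 0% = growth of vehicle-treated control cultures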; conditions: S. cerevisiae rad14 strain growth inhibition, hits give high values
Summary of the method: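 Screen for anticancer potential: a yeast strain altered in DNA damage repair is grown with compound, and reduced growth is quantified against vehicle controls.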

[8] = NCI Yeast Anticancer Drug Screen. Data for the sgs1 mgt1 strain (AID 161);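 also: 0% = growth of cultures given vehicle only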; conditions: S. cerevisiae sgs1 mgt1 strain, at 50.0 µM, hits give high values
Summary of the method: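 Percent growth inhibition was derived by comparing compound-exposed mutant yeast with vehicle-exposed cultures. The strain carries alterations in DNA damage repair.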

[9] = NCI Yeast Anticancer Drug Screen. Data for the CLN2oe strain (AID 163);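 also: 0% = growth of vehicle-only control cultures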; conditions: S. cerevisiae CLN2oe strain, hits give high values
Summary of the method: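 Yeast cells carrying a defined cell-cycle control alteration were exposed to test compounds. Growth inhibition was scored against vehicle-treated control cultures.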

[10] = NCI Yeast Anticancer Drug Screen. Data for the cln2 rad14 strain (AID 165);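 also: 0% = growth equal to vehicle treated cultures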; conditions: S. cerevisiae cln2 rad14 strain, at 50.0 µM, hits give high values
Summary of the method: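 Yeast carrying cln2 and rad14 alterations (cell cycle control and DNA damage repair) were exposed to compounds. Growth inhibition was measured against vehicle-treated controls.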

[11] = NCI Yeast Anticancer Drug Screen. Data for the bub3 strain (AID 167); conditions: S. cerevisiae bub3 mutant strain, hits give high values
Summary of the method: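 Screening used yeast with an engineered genetic alteration affecting cell cycle control. Compound-exposed cultures were compared with vehicle cultures, and reduced growth was taken as inhibition.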

[12] = NCI Yeast Anticancer Drug Screen. Data for the wt2 strain (AID 169);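 also: 0% = growth of vehicle-treated yeast cultures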; conditions: S. cerevisiae wt2 strain growth inhibition, hits give high values
Summary of the method: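 Yeast cells were exposed to test compounds, and growth inhibition was measured relative to vehicle-treated controls.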

[13] = NCI Yeast Anticancer Drug Screen. Data for the mlh1 strain (AID 171);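 also: 0% = growth of vehicle-treated control cultures of the same strain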; conditions: S. cerevisiae mlh1 strain growth inhibition, hits give high values
Summary of the method: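 Yeast carrying a defined genetic alteration in DNA damage repair or cell cycle control were exposed to test compounds. Growth inhibition was measured relative to vehicle-treated controls.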

[14] = NCI Yeast Anticancer Drug Screen. Data for the sgs1 strain (AID 173);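 also: 0% = growth of vehicle-only control cultures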; conditions: S. cerevisiae sgs1 mutant, hits give high values
Summary of the method: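 Yeast mutant strains carrying defined defects in DNA damage repair or cell cycle control were exposed to test compounds. Growth inhibition was scored against vehicle-treated controls.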

[15] = NCI Yeast Anticancer Drug Screen. Data for the mlh1 rad18 strain (AID 175); conditions: S. cerevisiae mlh1 rad18 strain growth inhibition; at 50.0 µM; hits give high values
Summary of the method: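 Growth inhibition of the yeast strain was measured after compound exposure and expressed relative to vehicle-treated controls. The strain carries defined defects in DNA damage repair.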

[16] = NCI Yeast Anticancer Drug Screen. Data for the rad18 strain (AID 177); conditions: S. cerevisiae rad18 mutant growth inhibition, hits give high values
Summary of the method: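 Yeast carrying a defined DNA damage repair alteration were exposed to compounds. Growth inhibition was expressed relative to vehicle-treated controls.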

Measured: growth inhibition

Nc1nc(F)nc2c1ncn2C1OC(COP(=O)(O)O)C(O)C1O (stereo unspecified)
active: [6]; at 100.0 µM 87%
inactive: [1]; at 1.2 µM 2% | [1]; at 3.7 µM 5% | [1]; at 11.0 µM 12% | [1]; at 33.0 µM 22% | [1]; at 100.0 µM 52% | [2]; at 1.2 µM 1% | [2]; at 3.7 µM 1% | [2]; at 11.0 µM 2% | [2]; at 33.0 µM 5% | [2]; at 100.0 µM 2% | [3]; at 1.2 µM 3% | [3]; at 3.7 µM 12% | [3]; at 11.0 µM 26% | [3]; at 33.0 µM 43% | [3]; at 100.0 µM 67% | [4]; at 1.2 µM -3% | [4]; at 3.7 µM 0% | [4]; at 11.0 µM 2% | [4]; at 33.0 µM 5% | [4]; at 100.0 µM 12% | [5]; at 1.2 µM 3% | [5]; at 3.7 µM 9% | [5]; at 11.0 µM 18% | [5]; at 33.0 µM 32% | [5]; at 50.0 µM 11.1% | [5]; at 100.0 µM 61% | [6]; at 1.2 µM 1% | [6]; at 3.7 µM 7% | [6]; at 11.0 µM 13% | [6]; at 33.0 µM 27% | [6]; at 50.0 µM 4.2% | [7]; at 1.2 µM -1% | [7]; at 3.7 µM -2% | [7]; at 11.0 µM 2% | [7]; at 33.0 µM 5% | [7]; at 100.0 µM 19% | [8] -1.15% | [9]; at 1.2 µM -4% | [9]; at 3.7 µM -5% | [9]; at 11.0 µM -5% | [9]; at 33.0 µM -5% | [9]; at 100.0 µM -2% | [10] -3.75% | [11]; at 1.2 µM -8% | [11]; at 3.7 µM -8% | [11]; at 11.0 µM -3% | [11]; at 33.0 µM -10% | [11]; at 50.0 µM -29.9% | [11]; at 100.0 µM -1% | [12]; at 1.2 µM -2% | [12]; at 3.7 µM 1% | [12]; at 11.0 µM 1% | [12]; at 33.0 µM 6% | [12]; at 100.0 µM 18% | [13]; at 1.2 µM 0% | [13]; at 3.7 µM 2% | [13]; at 11.0 µM 5% | [13]; at 33.0 µM 9% | [13]; at 100.0 µM 19% | [14]; at 1.2 µM 18% | [14]; at 3.7 µM 30% | [14]; at 11.0 µM 39% | [14]; at 33.0 µM 47% | [14]; at 100.0 µM 53% | [15] -26.4% | [16]; at 1.2 µM -2% | [16]; at 3.7 µM -1% | [16]; at 11.0 µM 1% | [16]; at 33.0 µM 5% | [16]; at 100.0 µM 19%
